Laboratory results reported in PubChem BioAssay AID1159580 (chemical genetic matrix, 2015).
Values joined by “and” are separate entries in the source; they are usually repeats but may differ in a detail not shown here. Identical values can stand only once. In all, about 5,500 compounds went through this assay and about 2,000 (36%) were called active. Another 18% or so got no clear call; they are omitted. Some of the results follow. Unmarked numbers belong to inactive results. Rule as the data show it: active = normalized growth mostly below about 0.91 (no sharp cut-off); inconclusive = no clear call, values can overlap the other calls; inactive = mostly above about 0.92.

Test: chemical genetic growth profiling, strain panel (AID 1159580);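 also: tested at 20 µM; growth read once vehicle control cultures reached saturation at 30 °C; 1 = growth at the plate median or of vehicle wells; lower values mean less growth of the strain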
Conditions: S. cerevisiae deletion strains, growth OD
[1] = locus YDL101C, strain DUN1, active compounds read low
[2] = locus YGR052W, strain FMP48, active compounds read low
[3] = locus YHR030C, strain SLT2, active compounds read low
[4] = locus YHR079C, strain IRE1, active compounds read low
[5] = locus YHR082C, strain KSP1, active compounds read low
[6] = locus YJL095W, strain BCK1, active compounds read low
[7] = locus YJR066W, strain TOR1, active compounds read low
[8] = locus YKL203C, strain TOR2, active compounds read low
[9] = locus YLR113W, strain HOG1, active compounds read low
[10] = locus YNL183C, strain NPR1, active compounds read low
[11] = locus YNL207W, strain RIO2, active compounds read low
[12] = locus YOR119C, strain RIO1, active compounds read low
[13] = locus YOR231W, strain MKK1, active compounds read low
[14] = locus YPL256C, strain CLN2, active compounds read low
[15] = locus YAL013W, strain DEP1, active compounds read low
[16] = locus YBR229C, strain ROT2, active compounds read low
[17] = locus YDL134C, strain PPH21, active compounds read low
[18] = locus YDR150W, strain NUM1, active compounds read low
[19] = locus YEL061C, strain CIN8, active compounds read low
[20] = locus YGR078C, strain PAC10, active compounds read low
[21] = locus YHR087W, strain rtc3, active compounds read low
[22] = locus YJR043C, strain POL32, active compounds read low
[23] = locus YJR075W, strain HOC1, active compounds read low
[24] = locus YLR039C, strain RIC1, active compounds read low
[25] = locus YLR058C, strain SHM2 (second series), active compounds read low
[26] = locus YLR085C, strain ARP6, active compounds read low
[27] = locus YLR262C, strain YPT6, active compounds read low
[28] = locus YML094W, strain GIM5, active compounds read low
[29] = locus YMR219W, strain ESC1, active compounds read low
[30] = locus YMR263W, strain SAP30, active compounds read low
[31] = locus YNL128W, strain TEP1, active compounds read low
[32] = locus YNL153C, strain GIM3, active compounds read low
[33] = locus YNL298W, strain CLA4 (second series), active compounds read low
[34] = locus YNL322C, strain KRE1, active compounds read low
[35] = locus YNR030W, strain Alg12, active compounds read low
[36] = locus YPL055C, strain LGE1, active compounds read low
[37] = locus YPL241C, strain CIN2, active compounds read low
[38] = locus YPR135W, strain CTF4, active compounds read low

**Q.** What does the source list for Cc1cc(Sc2c([N+](=O)[O-])cc(C(F)(F)F)cc2[N+](=O)[O-])c(Cl)cc1Cl?
**A.** normalized growth (locus YAR019C, strain CDC15, active compounds read low): 0.995; normalized growth (locus YBL105C, strain PKC1, active compounds read low): 1; normalized growth (locus YBR135W, strain CKS1, active compounds read low): 0.995; normalized growth (locus YBR136W, strain MEC1, active compounds read low): 0.995; normalized growth (locus YBR160W, strain CDC28, active compounds read low): 0.991; normalized growth (locus YDL017W, strain CDC7, active compounds read low): 0.999; normalized growth (locus YDL028C, strain MPS1, active compounds read low): 0.99; normalized growth [1]: 0.995; normalized growth (locus YDL108W, strain KIN28, active compounds read low): 0.995; normalized growth (locus YDL132W, strain cdc53, active compounds read low): 0.99; normalized growth (locus YDL214C, strain PRR2, active compounds read low): 0.98; normalized growth (locus YDR052C, strain DBF4, active compounds read low): 0.993; normalized growth (locus YDR054C, strain cdc34, active compounds read low): 0.99; normalized growth (locus YDR226W, strain ADK1, active compounds read low): 0.978; normalized growth (locus YDR477W, strain SNF1, active compounds read low): 0.959; normalized growth (locus YER123W, strain YCK3, active compounds read low): 0.97; normalized growth (locus YER133W, strain GLC7, active compounds read low): 0.998; normalized growth (locus YFL009W, strain cdc4, active compounds read low): 0.992; normalized growth (locus YFL029C, strain CAK1, active compounds read low): 1; normalized growth (locus YFR003C, strain YPI1, active compounds read low): 0.997; normalized growth (locus YFR019W, strain FAB1, active compounds read low): 0.964; normalized growth (locus YFR028C, strain CDC14, active compounds read low): 0.996; normalized growth (locus YGR040W, strain KSS1, active compounds read low): 0.964; normalized growth [2]: 1.01; normalized growth (locus YGR092W, strain DBF2, active compounds read low): 0.982; normalized growth [3]: 0.928; normalized growth [4]: 0.861; normalized growth [5]: 0.988; normalized growth (locus YHR205W, strain SCH9, active compounds read low): 0.911; normalized growth (locus YIL147C, strain SLN1, active compounds read low): 0.996; normalized growth [6]: 0.964; normalized growth (locus YJL128C, strain PBS2, active compounds read low): 0.955; normalized growth (locus YJL157C, strain FAR1, active compounds read low): 0.926; normalized growth (locus YJR016C, strain ILV3, active compounds read low): 1; normalized growth (locus YJR066W, strain TOR1 (second series), active compounds read low): 0.949; normalized growth [7]: 0.961; normalized growth (locus YKL048C, strain ELM1, active compounds read low): 0.987; normalized growth (locus YKL067W, strain YNK1, active compounds read low): 0.994; normalized growth (locus YKL101W, strain HSL1, active compounds read low): 0.995; normalized growth (locus YKL193C, strain SDS22, active compounds read low): 0.999; normalized growth [8]: 1; normalized growth [9]: 1.02; normalized growth (locus YLR133W, strain CKI1, active compounds read low): 0.96; normalized growth (locus YLR403W, strain SFP1, active compounds read low): 0.931; normalized growth (locus YML070W, strain DAK1, active compounds read low): 0.996; normalized growth (locus YMR001C, strain CDC5, active compounds read low): 1; normalized growth (locus YMR205C, strain PFK2 (second series), active compounds read low): 0.998; normalized growth (locus YMR277W, strain FCP1, active compounds read low): 0.995; normalized growth (locus YNL006W, strain LST8, active compounds read low): 1; normalized growth (locus YNL020C, strain ARK1, active compounds read low): 0.924; normalized growth (locus YNL161W, strain CBK1, active compounds read low): 0.977; normalized growth [10]: 1.04; normalized growth [11]: 0.991; normalized growth (locus YNL222W, strain SSU72, active compounds read low): 0.991; normalized growth (locus YNL307C, strain MCK1 (second series), active compounds read low): 0.974; normalized growth (locus YOL078W, strain AVO1, active compounds read low): 0.995; normalized growth (locus YOL136C, strain PFK27, active compounds read low): 0.926; normalized growth (locus YOR061W, strain CKA2, active compounds read low): 0.967; normalized growth [12]: 1.05; normalized growth [13]: 0.976; normalized growth (locus YOR329C, strain SCD5, active compounds read low): 0.994; normalized growth (locus YPL031C, strain PHO85, active compounds read low): 0.928; normalized growth (locus YPL153C, strain RAD53, active compounds read low): 0.965; normalized growth (locus YPL204W, strain HRR25, active compounds read low): 0.947; normalized growth (locus YPL209C, strain IPL1, active compounds read low): 0.999; normalized growth [14]: 0.99; normalized growth (locus YPR025C, strain CCL1, active compounds read low): 0.997; normalized growth (locus YPR106W, strain ISR1, active compounds read low): 0.996; normalized growth (locus YPR111W, strain DBF20, active compounds read low): 0.974; normalized growth (strain NNK1, active compounds read low): 0.99; normalized growth (strain TSCII, active compounds read low): 1

**Q.** With O=[N+]([O-])c1cc(C(F)(F)F)cc([N+](=O)[O-])c1Oc1ccc(Cl)c(Cl)c1 as the compound, how does the normalized growth [15] read?
**A.** The normalized growth was 0.0591 (active).

**Q.** What about the normalized growth [16] of the same compound?
**A.** The normalized growth was 0.062 (active).

**Q.** And the normalized growth [1]?
**A.** Its normalized growth is 0.0834 (active).

**Q.** What about the normalized growth [17] of the same compound?
**A.** Its normalized growth is 0.0454 (active).

**Q.** And the normalized growth [18]?
**A.** Its normalized growth is 0.0593 (active).

**Q.** What about the normalized growth [19] of the same compound?
**A.** Its normalized growth is 0.053 (active).

**Q.** And the normalized growth [2]?
**A.** The normalized growth was 0.12 (active).

**Q.** What about the normalized growth [20] of the same compound?
**A.** Its normalized growth is 0.0542 (active).

**Q.** What about the normalized growth (locus YGR229C, strain SMI1, active compounds read low) of the same compound?
**A.** The normalized growth was 0.0505 (active).

**Q.** What about the normalized growth [3] of the same compound?
**A.** The normalized growth was 0.0926 (active) and 0.11 (active).

**Q.** And the normalized growth [4]?
**A.** Its normalized growth is 0.11 (active).

**Q.** And the normalized growth [5]?
**A.** Its normalized growth is 0.12 (active).

**Q.** What about the normalized growth [21] of the same compound?
**A.** The normalized growth was 0.0631 (active).

**Q.** And the normalized growth [6]?
**A.** The normalized growth was 0.12 (active).

**Q.** What about the normalized growth (locus YJL187C, strain SWE1, active compounds read low) of the same compound?
**A.** Its normalized growth is 0.0563 (active).

**Q.** And the normalized growth [22]?
**A.** The normalized growth was 0.0569 (active).

**Q.** What about the normalized growth [7] of the same compound?
**A.** The normalized growth was 0.11 (active).

**Q.** What about the normalized growth [23] of the same compound?
**A.** The normalized growth was 0.084 (active).

**Q.** And the normalized growth (locus YKL171W, strain NNK1, active compounds read low)?
**A.** Its normalized growth is 0.101 (active).

**Q.** And the normalized growth (locus YKL190W, strain CNB1, active compounds read low)?
**A.** The normalized growth was 0.0457 (active).

**Q.** What about the normalized growth [8] of the same compound?
**A.** Its normalized growth is 0.0962 (active).

**Q.** And the normalized growth [24]?
**A.** The normalized growth was 0.0653 (active).

**Q.** What about the normalized growth [25] of the same compound?
**A.** The normalized growth was 0.0562 (active).

**Q.** And the normalized growth [26]?
**A.** Its normalized growth is 0.0698 (active).

**Q.** And the normalized growth [9]?
**A.** Its normalized growth is 0.173 (active).

**Q.** What about the normalized growth [27] of the same compound?
**A.** Its normalized growth is 0.0617 (active).

**Q.** What about the normalized growth [28] of the same compound?
**A.** The normalized growth was 0.0673 (active).

**Q.** What about the normalized growth [29] of the same compound?
**A.** Its normalized growth is 0.0518 (active).

**Q.** What about the normalized growth [30] of the same compound?
**A.** The normalized growth was 0.0593 (active).

**Q.** And the normalized growth [31]?
**A.** Its normalized growth is 0.0548 (active).

**Q.** And the normalized growth [32]?
**A.** The normalized growth was 0.0599 (active).

**Q.** And the normalized growth [10]?
**A.** The normalized growth was 0.146 (active).

**Q.** And the normalized growth [11]?
**A.** The normalized growth was 0.108 (active).

**Q.** What about the normalized growth [33] of the same compound?
**A.** Its normalized growth is 0.0706 (active).

**Q.** And the normalized growth [34]?
**A.** Its normalized growth is 0.0592 (active).

**Q.** And the normalized growth [35]?
**A.** The normalized growth was 0.0612 (active).

**Q.** What about the normalized growth (locus YOL006C, strain TOP1, active compounds read low) of the same compound?
**A.** Its normalized growth is 0.068 (active).

**Q.** And the normalized growth [12]?
**A.** The normalized growth was 0.095 (active).

**Q.** And the normalized growth [13]?
**A.** The normalized growth was 0.113 (active).

**Q.** And the normalized growth [36]?
**A.** The normalized growth was 0.0764 (active).

**Q.** And the normalized growth [37]?
**A.** The normalized growth was 0.061 (active).

**Q.** And the normalized growth [14]?
**A.** The normalized growth was 0.135 (active).

**Q.** And the normalized growth [38]?
**A.** The normalized growth was 0.184 (active).

**Q.** What does the source list for O=[N+]([O-])c1cc(C(F)(F)F)ccc1Oc1cc(C(F)(F)F)cc(C(F)(F)F)c1?
**A.** normalized growth [15]: 1.03; normalized growth [16]: 1; normalized growth [1]: 1.04; normalized growth [17]: 0.982; normalized growth [18]: 1.02; normalized growth [19]: 1.03; normalized growth [20]: 1.01; normalized growth [3]: 1.03; normalized growth [21]: 1.02; normalized growth [22]: 0.996; normalized growth [23]: 1.01; normalized growth [24]: 1.02; normalized growth [25]: 0.982; normalized growth [26]: 1.01; normalized growth [27]: 0.992; normalized growth [28]: 1.12; normalized growth [29]: 0.99; normalized growth [30]: 0.993; normalized growth (locus YMR307W, strain GAS1, active compounds read low): 1.12; normalized growth [31]: 0.97; normalized growth [32]: 1.03; normalized growth [33]: 1.01; normalized growth [34]: 1; normalized growth [35]: 1.05; normalized growth [36]: 1.09; normalized growth [37]: 1.07; normalized growth [38]: 1.12
